Assay: small-molecule microarray binders of probe aEGFR, primary screen, biochemical, biotinylated probe, 635/667 nm fluorescence (AID 1097);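 note: probe is a biotinylated anti-EGFR antibody binding compounds printed on slides; score combines fluorescence near 667 nm and signal to noise of each spot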
Conditions: higher = more signal

Row | Compound | composite z-score
1 | O=C1OCCC/C=C\[C@H]2OC34C=CCN(Cn5nnc6ccccc65)C(=O)[C@H]3N(CCCO)C(=O)[C@@H]4C12 (stereo not given in full) | -0.232
2 | CC(C)N1C(=O)c2ccccc2[C@](C)(C(=O)NC2CC2)[C@@H]1c1ccc(CO)cc1 | -0.081
3 | O=C1C2C=CC(C(O)CCc3ccccc3)N(Nc3ccccc3)C2C(=O)N1c1ccccc1 (stereo not given) | 0.0864
4 | O=C1O[C@H](c2ccccc2)[C@H](c2ccccc2)N2[C@H]1[C@@H](C(=O)N1CCCCCCC1)[C@]1(C(=O)Nc3ccc(C#CC4=CCCCC4)cc31)[C@H]2c1ccc(O)cc1 | 1.47
5 | CC(C)OC(=O)C1=CCC(c2cccc(Cl)c2)O1 (stereo not given) | -0.306
6 | C=CCN1C(=O)[C@@]2(O[C@@H](CCO)[C@H]([Si](C)(C)c3ccc(OC)cc3)[C@H]2C)c2cc(N3C(=O)COc4ccccc43)ccc21 | -0.178
7 | C=CCC(OC(C)=O)[C@@H]1[C@@H](N(Cc2ccc(-c3ccccc3)cc2)C(=O)c2ccc(C)cc2)c2cc(OCCCO)ccc2N1C(=O)c1ccc2ccccc2n1 (stereo not given in full) | -0.0836
8 | COCCOC(=O)N1C(=O)[C@@]2(c3cc(C#CC4=CCCCC4)ccc31)[C@H](c1ccc(OCCO)cc1)N1[C@H](c3ccccc3)[C@H](c3ccccc3)OC(=O)[C@H]1[C@@H]2C(=O)Nc1nc2ccccc2s1 | -0.0164
9 | O=[N+]([O-])c1ccc(C[n+]2ccc(CCCO)cc2)o1 | 0.296
10 | C=C(C)[C@@H]1CC=C(C(O)C2C=CC3C(=O)N(Cc4ccccc4)C(=O)C3N2n2cnnc2)CC1 (stereo not given in full) | -0.161
11 | CCCNC(=O)[C@@]1(C)c2ccccc2C(=O)N(Cc2cc(F)cc(C(F)(F)F)c2)[C@H]1c1ccc(CO)cc1 | -0.194
12 | CO[C@H]1O[C@H](CO)[C@@H](OC(=O)Nc2cccc(F)c2)[C@H](OC(=O)Nc2ccccc2-c2ccccc2)[C@@H]1OC(=O)Nc1ccccc1-c1ccccc1 | -0.013
13 | CCOC(=O)N1C(c2ccc(OCCCO)cc2)=NC(C(=O)OC)N1C(=O)OCC (stereo not given) | -0.0325
14 | COCCCNC(=O)[C@@]1(Cc2ccccc2I)c2ccccc2C(=O)N(Cc2ccccc2)[C@H]1c1ccc(CO)cc1 | -0.302
15 | COc1ccc(C#Cc2ccc3c(c2)[C@]2(C(=O)N3)[C@H](C(=O)N3CCN(c4ncccn4)CC3)[C@H]3C(=O)O[C@H](c4ccccc4)[C@H](c4ccccc4)N3[C@@H]2c2ccc(O)cc2)cc1 | -0.0573
16 | CN(C)CCCC[C@@H]1NC(=O)[C@@H]2C[C@H](C(=O)NCc3ccc(F)cc3)[C@H](c3cccc(OCCO)c3)N2C1=O | -0.0953
17 | O=C1O[C@@H](c2ccccc2)[C@@H](c2ccccc2)N2[C@@H](c3ccc(O)cc3)[C@]3(C(=O)Nc4ccc(C#CCCO)cc43)[C@@H](C(=O)O)[C@H]12 | 1.07
18 | CC(C)NC(=O)[C@@]1(c2ccc([N+](=O)[O-])cc2)CC(=O)N(C(C)C)[C@@H]1c1ccc(CO)cc1 | -0.253
19 | C=CCC(OC(C)=O)[C@@H]1[C@@H](N(Cc2ccc(-c3cccc(C(F)(F)F)c3)o2)C(=O)Cc2ccc(OC)cc2)c2cc(OCCCO)ccc2N1C(=O)Cc1ccc(OC)cc1 (stereo not given in full) | -0.178
20 | C[n+]1ccc2ccc(O)cc2c1 | -0.0453
21 | C=C(CCCC)/C(=C/C[C@H](OC(C)=O)c1ccc(CO)o1)c1cc(C(=O)OC)ccc1OC | -0.125
22 | COCCOC(=O)N1C(=O)[C@@]2(c3cc(C#Cc4ccc(OC)cc4)ccc31)[C@H](c1ccc(OCCO)cc1)N1[C@H](c3ccccc3)[C@H](c3ccccc3)OC(=O)[C@H]1[C@@H]2C(=O)N1CCc2cc(OC)c(OC)cc2C1 | -0.02
23 | CC(C)C(O)C1C=CC2C(=O)N(C)C(=O)C2N1N1CCCCC1 (stereo not given) | 0.0635
24 | CCN(CC)c1ccc(N2CC=CC34O[C@@H]5C=CCOC(=O)[C@@H]5[C@H]3C(=O)N(CCCCCO)[C@@H]4C2=O)cc1 (stereo not given in full) | -0.201
25 | Cc1cc(C)c(C(O)C2C=CC3C(=O)NC(=O)C3N2Nc2ccccn2)c(C)c1 (stereo not given) | 0.0221

Reference: PubChem BioAssay
